Structures are written as SMILES. A number with no mark means an inactive call. Records with an inconclusive call do not appear. Calls of active or inactive are those of the source. Unless noted, calls follow the shape of the full dose curve.

Experiment [1] is described as follows: Nuclear factor erythroid 2-related factor 2/antioxidant responsive element (Nrf2/ARE) small molecule agonists: qHTS cell viability counter screen in human keratinocytes (AID 1919968; active = well fitted cell-killing curve with a large enough effect in the repeat runs; also: nearly all actives have a fitted effect of over 55% in size). In short, it runs like this: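 Cells of the KeratinoSens line were plated at 1,500 per well and left for 5 h before compound transfer from DMSO stocks. After a 23 h incubation (37 C, 5% CO2), CellTiter-Fluor was added. Signal was taken as fluorescence intensity 1 h later.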

The nature of experiment [2]: Nuclear factor erythroid 2-related factor 2/antioxidant responsive element (Nrf2/ARE) small molecule agonists: luciferase reporter gene qHTS assay in human keratinocytes (AID 1919969). Also: nearly all actives have a fitted effect of over 35% in size. Also: potency is read from the fitted curve at half-maximal effect.
Experiment [3] deals with Gonadotropin-releasing hormone receptor (Homo sapiens) (UniProt P30968). The experiment in a line: Human gonadotropin-releasing hormone receptor (GnRHR) small molecule agonists, calcium flux assay in GnRHR-HEK293 cells (AID 1920063). Also: nearly all actives have a fitted effect of over 35% in size. In short, it runs like this:
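Compounds dissolved in DMSO are pin-transferred onto dye-loaded GnRHR-HEK293 cells, which were seeded 18 h before at 37 C/5% CO2. Calcium signal is read as fluorescence intensity at 1 s intervals for 3 min.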

Experiment [4] is described as follows: G protein-coupled receptor (GPCR) small molecule agonists, calcium flux assay: HEK293 wild type cell line counter screen (AID 1920065). In short, it runs like this:
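Tox21 10K compounds, 15 concentrations each in triplicate, pin-transferred in DMSO onto dye-loaded cells; kinetic read at 480/540 nm for 3 min, 1 s intervals.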

A short description of experiment [5]: p53 small molecule agonists, cell-based qHTS assay with human liver microsomes (AID 1963577).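 Also: p53 response element beta-lactamase reporter cells with liver microsomes plus NADPH.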 The method, boiled down: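 Reporter activation was measured by LiveBLAzer fluorescence intensity in p53RE-bla cells, which had been exposed to compounds for 16 h at 37 C alongside 0.5 mg/mL human liver microsomes and 0.5 mg/mL NADPH (final concentrations).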
Experiment [6] can be described thus: p53 small molecule agonists, cell-based qHTS assay with rat liver microsomes (AID 1963578). The method, boiled down: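 Compound in DMSO added to p53RE-bla cells 5 h post-plating; rat microsomes/NADPH 0.5 mg/mL final; 16 h, 37 C; LiveBLAzer 2 h RT.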
Experiment [7] in a line: p53 small molecule agonists, cell-based qHTS assay with human liver microsomes: qHTS cell viability counter screen (AID 1963579). Also: nearly all actives have a fitted effect of over 45% in size. In short, it runs like this:
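HLM-supplemented (0.5 mg/mL final) and NADPH-supplemented (0.5 mg/mL final) p53RE-bla cultures, 4,000 cells per well, were dosed with compounds in DMSO for 16 h at 37 C; luminescent ATP detection (CellTiter-Glo, 30 min, room temperature) quantified surviving cells.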

Experiment [8] can be described thus: p53 small molecule agonists, cell-based qHTS assay with rat liver microsomes: qHTS cell viability counter screen (AID 1963580). Also: nearly all actives have a fitted effect of over 45% in size. The method, boiled down:
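Counter screen for cytotoxicity under metabolic activation: rat liver microsomes and NADPH, 0.5 mg/mL final each, added with compounds to p53RE-bla HCT-116 cells; 16 h at 37 C, then ATP luminescence read.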

The nature of experiment [9]: p53 small molecule agonists, cell-based qHTS assay: qHTS cell viability counter screen (AID 1963581). Also: nearly all actives have a fitted effect of over 45% in size. The method, boiled down: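 ATP content measured by luminescence in HCT-116 p53RE-bla cells treated 16 h at 37 C, same wells as the reporter screen.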
Experiment [10] has as its target 5-hydroxytryptamine receptor 2A (Homo sapiens) (UniProt P28223). The experiment in a line: 5-hydroxytryptamine receptor 2A (HTR2A) small molecule antagonists, cell-based qHTS assay (AID 1963586). Also: nearly all actives have a fitted effect of over 45% in size. The method, boiled down:
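CHO cells stably expressing human HTR2A were plated for 18 h at 37 C, then loaded with calcium dye for 1 h. Compounds were preincubated 5 min at room temperature before DOI (4 nM solution) was added. Kinetic fluorescence was read for 3 min.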

Experiment [11] shares this target. The experiment in a line: 5-hydroxytryptamine receptor 2A (HTR2A) small molecule agonists, cell-based qHTS assay (AID 1963587). Also: nearly all actives have a fitted effect of over 30% in size. In short, it runs like this:
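HTR2A-CHO cells, plated 18 h at 37 C/5% CO2, dye-loaded 1 h at 37 C; compounds in DMSO added by pin tool (agonist mode). Intracellular calcium flux read as kinetic fluorescence on FDSS over 2 min at 1 s intervals.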

Experiment [12] deals with Muscarinic acetylcholine receptor M1 (Homo sapiens) (UniProt P11229). The experiment in a line: Cholinergic receptor muscarinic 1 (CHRM1) small molecule antagonists, cell-based qHTS assay (AID 1963588). Also: nearly all actives have a fitted effect of over 40% in size. In short, it runs like this: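 Compounds were tested at 15 concentrations in three independent runs. Dye-loaded CHRM1-CHO cells were exposed 5 min at room temperature before stimulation by acetylcholine added at 50nM. Intracellular calcium was read kinetically on FDSS for 3 min.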
Chain of Muscarinic acetylcholine receptor M1 (Homo sapiens) (P11229 whole entry, looked up): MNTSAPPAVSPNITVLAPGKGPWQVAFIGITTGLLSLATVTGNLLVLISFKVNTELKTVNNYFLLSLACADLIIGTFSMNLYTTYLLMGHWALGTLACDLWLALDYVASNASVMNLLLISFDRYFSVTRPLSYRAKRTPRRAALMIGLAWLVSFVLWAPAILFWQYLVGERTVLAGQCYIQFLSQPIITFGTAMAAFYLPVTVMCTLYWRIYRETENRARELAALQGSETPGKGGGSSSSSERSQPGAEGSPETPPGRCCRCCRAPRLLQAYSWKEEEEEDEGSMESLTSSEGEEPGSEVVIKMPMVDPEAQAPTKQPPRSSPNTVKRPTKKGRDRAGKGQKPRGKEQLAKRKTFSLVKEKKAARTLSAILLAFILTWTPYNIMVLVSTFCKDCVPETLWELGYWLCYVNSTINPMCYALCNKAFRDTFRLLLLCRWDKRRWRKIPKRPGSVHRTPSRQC

Experiment [13] has the same target. The experiment in a line: Cholinergic receptor muscarinic 1 (CHRM1) small molecule agonists, cell-based qHTS assay (AID 1963589). Also: nearly all actives have a fitted effect of over 35% in size. The method, boiled down:
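Homogeneous fluorescence calcium flux, agonist mode. Human M1-expressing CHO cells; compound dosed at 15 concentrations, three independent runs; signal sampled every 1 sec.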

A short description of experiment [14]: cAMP Responsive Elements (CRE) small molecule agonists, cell-based qHTS assay (AID 1963590). In short, it runs like this: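 HEK 293T cells stably bearing CRE-bla were plated at 2,000 cells per well and rested 18 h. Compounds, positive controls or DMSO were added for 3 h at 37 C. LiveBLAzer B/G substrate was then loaded for 2 h at room temperature.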
For experiment [15], the target named is Beta-2 adrenergic receptor (Homo sapiens) (UniProt P07550). The experiment in a line: Adrenergic beta2 receptor (ADRB2) small molecule antagonists, cell-based qHTS assay (AID 1963592). Also: series mostly up to about 92 µM; nearly all actives have a fitted effect of over 50% in size. In short, it runs like this:
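Assay format: CHO-ADRB2 cells, 18-20hr seeding at 37C/5% CO2, then compound plus 1nM isoproterenol agonist mix for 0.5hr RT. Homogeneous time-resolved fluorescence cAMP detection after 1hr, expressed as 665/615 nm ratio.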

In experiment [16] the target is D(2) dopamine receptor (Homo sapiens) (UniProt P14416). The experiment in a line: Dopamine D2 receptor (DRD2) small molecule agonists, cell-based qHTS assay (AID 1963594). Also: nearly all actives have a fitted effect of over 35% in size. In short, it runs like this: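 HEK293 cells stably expressing DRD2 were cultured 24 h at 37 C, then given Ro20-1724 (0.1 mM final) and compounds for 10 min at room temperature. NKH477 (200nM) was then added for 30 min. cAMP was read by HTRF.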
Chain of D(2) dopamine receptor (Homo sapiens) (P14416 whole entry, looked up): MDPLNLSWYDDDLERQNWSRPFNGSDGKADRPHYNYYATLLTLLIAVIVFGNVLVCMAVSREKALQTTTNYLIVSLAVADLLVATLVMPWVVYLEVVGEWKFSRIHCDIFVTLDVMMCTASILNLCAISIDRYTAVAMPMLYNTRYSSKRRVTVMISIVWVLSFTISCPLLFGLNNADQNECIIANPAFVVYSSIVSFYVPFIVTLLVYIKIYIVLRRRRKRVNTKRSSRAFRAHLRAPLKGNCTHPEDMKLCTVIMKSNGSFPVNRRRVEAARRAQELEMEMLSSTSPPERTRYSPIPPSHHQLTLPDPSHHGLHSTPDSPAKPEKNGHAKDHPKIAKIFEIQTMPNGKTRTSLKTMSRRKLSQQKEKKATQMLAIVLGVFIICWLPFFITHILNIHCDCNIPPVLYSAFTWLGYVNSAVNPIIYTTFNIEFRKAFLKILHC

Experiment [17] has the same target. The experiment in a line: Dopamine D2 receptor (DRD2) small molecule antagonists, cell-based qHTS assay (AID 1963595; active = well fitted inhibition curve with a large enough effect in the signal ratio in the repeat runs, with a control signal flat; the % refers to the signal ratio). The method, boiled down: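 Human DRD2 antagonist qHTS measuring cAMP by HTRF. The cells are exposed to compound for 10 min, then to NKH477 (200 nM) and quinpirole (12 nM) for 30 min at RT, with Ro20-1724 (0.1 mM) present throughout.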
Experiment [18] can be described thus: p53 small molecule agonists, cell-based qHTS assay (AID 1963582; active = well fitted activation curve with a large enough effect in the signal ratio in the repeat runs, not every such curve was filed as active; the % refers to the signal ratio). In short, it runs like this: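 16 h compound exposure (37 C) of p53 response element–bla cells, preceded by 5 h recovery at 37 C/5% CO2; read-out via LiveBLAzer B/G FRET substrate, 2 h RT, fluorescence intensity.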
Experiment [19] is described as follows: cAMP Responsive Elements (CRE) small molecule antagonists, cell-based qHTS assay (AID 1963591; active = well fitted inhibition curve with a large enough effect in the signal ratio in the repeat runs, not every such curve was filed as active; the % refers to the signal ratio). The method, boiled down: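 First, CRE-bla HEK293T cells settled 18 h at 37 C. Next, compound and 0.25 uM final NKH477 were applied for 3 h. Last, LiveBLAzer B/G substrate was loaded for 2 h at room temperature.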

Chain of 5-hydroxytryptamine receptor 2A (Homo sapiens) (P28223 whole entry, looked up): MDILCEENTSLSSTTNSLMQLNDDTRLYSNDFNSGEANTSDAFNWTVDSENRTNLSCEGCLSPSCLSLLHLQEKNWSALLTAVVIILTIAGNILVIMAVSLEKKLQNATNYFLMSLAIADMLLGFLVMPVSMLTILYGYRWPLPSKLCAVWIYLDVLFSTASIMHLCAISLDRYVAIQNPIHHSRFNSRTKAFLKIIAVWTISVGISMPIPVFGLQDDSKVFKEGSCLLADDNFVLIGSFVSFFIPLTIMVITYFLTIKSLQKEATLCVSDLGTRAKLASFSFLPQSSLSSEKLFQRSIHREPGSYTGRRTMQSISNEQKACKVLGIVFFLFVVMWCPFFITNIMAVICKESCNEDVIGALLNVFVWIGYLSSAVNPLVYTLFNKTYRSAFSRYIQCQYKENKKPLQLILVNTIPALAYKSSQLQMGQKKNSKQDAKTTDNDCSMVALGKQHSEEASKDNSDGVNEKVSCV
Chain of Beta-2 adrenergic receptor (Homo sapiens) (P07550 whole entry, looked up): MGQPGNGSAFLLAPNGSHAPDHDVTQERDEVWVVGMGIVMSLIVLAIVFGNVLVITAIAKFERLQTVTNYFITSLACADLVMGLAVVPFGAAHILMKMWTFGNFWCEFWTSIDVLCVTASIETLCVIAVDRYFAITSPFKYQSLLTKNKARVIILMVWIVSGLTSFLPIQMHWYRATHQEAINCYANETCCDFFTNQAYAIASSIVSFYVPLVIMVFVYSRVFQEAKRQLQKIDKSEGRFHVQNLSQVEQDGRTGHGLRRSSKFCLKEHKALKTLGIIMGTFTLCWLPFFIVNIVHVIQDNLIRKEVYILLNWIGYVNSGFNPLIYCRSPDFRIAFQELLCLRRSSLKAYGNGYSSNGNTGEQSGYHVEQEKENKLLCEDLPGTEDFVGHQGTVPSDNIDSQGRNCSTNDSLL
Chain of Gonadotropin-releasing hormone receptor (Homo sapiens) (P30968 whole entry, looked up): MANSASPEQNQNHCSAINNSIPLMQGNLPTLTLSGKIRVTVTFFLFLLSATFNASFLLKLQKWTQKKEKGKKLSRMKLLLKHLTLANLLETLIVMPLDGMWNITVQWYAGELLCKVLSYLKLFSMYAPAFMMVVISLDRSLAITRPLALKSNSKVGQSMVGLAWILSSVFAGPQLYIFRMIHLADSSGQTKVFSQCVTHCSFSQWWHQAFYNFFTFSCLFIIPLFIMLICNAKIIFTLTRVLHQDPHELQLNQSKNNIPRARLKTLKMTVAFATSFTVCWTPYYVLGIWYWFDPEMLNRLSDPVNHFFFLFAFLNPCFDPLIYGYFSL

Turning to `CO[C@@H]1[C@H](OC(=O)/C=C/C=C/C=C/C=C/C(=O)O)CC[C@]2(CO2)[C@H]1[C@@]1(C)O[C@@H]1CC=C(C)C`, the Potency result in [1], in [3], in [5], in experiment [6], in experiment [7] and in experiment [8] was “inactive” throughout. Moreover, the Potency entry in [9], in [10], in [11], in experiment [12], in experiment [13] and in [14] was “inactive” in each case. Moreover, the Potency result in experiment [15], in [16] and in [17] was “inactive” in each case. Moreover, in experiment [2], the Potency is 61.1 µM (active). Besides, the outcome in experiment [4] was inactive.

In the case of `O=C1N(c2ccccc2)c2ccccc2C1(Cc1ccncc1)Cc1ccncc1`, the Potency entry in [1], in [2], in experiment [3], in experiment [5], in [6] and in experiment [7] was “inactive” each time. In addition, the Potency entry in experiment [8], in experiment [9], in [18], in experiment [10], in [13] and in [14] was “inactive” each time. For the same molecule, the Potency entry in [19], in [15], in experiment [16] and in [17] was “inactive” throughout. Also, the result in experiment [4] was inactive.

Take `CC(C)COC(=O)c1ccccc1`: the Potency entry in [1], in experiment [2], in experiment [3], in experiment [5], in [6] and in experiment [7] was “inactive” each time. Further, the Potency result in [8], in experiment [9], in [18], in experiment [10], in experiment [11] and in experiment [12] was “inactive” each time. Further, the Potency result in experiment [14], in [19], in [16] and in experiment [17] was “inactive” each time. Further, in [4], the outcome was inactive.

Turning to `CC(C)(C)NCC(O)COc1cccc2c1CCC(=O)N2` (stereo unspecified), the Potency result in experiment [1], in experiment [2], in experiment [3], in [5], in [6] and in experiment [7] was “inactive” in each case. The Potency result in [8], in experiment [18], in [10], in [11], in experiment [12] and in [13] was “inactive” each time. Also, the Potency entry in experiment [14] and in experiment [19] was “inactive” in each case. Also, the result in experiment [4] was inactive.

For `NCc1ccco1`, the Potency result in [1], in experiment [2], in [3], in [5], in experiment [6] and in experiment [7] was “inactive” in each case. Further, the Potency result in [8], in experiment [18], in experiment [10], in experiment [11], in [12] and in experiment [13] was “inactive” throughout. For the same molecule, the Potency entry in [19], in [15], in [16] and in experiment [17] was “inactive” in each case. In addition, in experiment [4], the outcome was inactive.

For `NCC1CCC(C(=O)Oc2ccc(CCC(=O)O)cc2)CC1` (stereo unspecified), the Potency entry in [1], in experiment [2], in [3], in experiment [5], in [6] and in experiment [7] was “inactive” each time. Moreover, the Potency result in [8], in [9], in [18], in experiment [15], in [16] and in experiment [17] was “inactive” each time. The result in [4] was inactive.

As for `CC(Oc1cc(Cl)ccc1Cl)C(=O)O` (stereo unspecified), the Potency result in experiment [1], in experiment [2], in [3], in [5], in [6] and in experiment [7] was “inactive” in each case. In addition, the Potency result in experiment [8], in experiment [9], in experiment [18], in experiment [10], in experiment [11] and in experiment [12] was “inactive” throughout. Further, the Potency result in experiment [13], in experiment [15], in experiment [16] and in [17] was “inactive” in each case. Besides, in experiment [4], the result was inactive.

Turning to `Cc1cc(-c2ccccc2)nnc1NCCN1CCOCC1`, the Potency result in experiment [1], in [2], in [3], in experiment [5], in experiment [6] and in experiment [7] was “inactive” in each case. The Potency result in experiment [8], in [18], in [10], in [11], in experiment [12] and in experiment [13] was “inactive” in each case. In addition, the Potency result in experiment [14], in experiment [19], in experiment [15], in experiment [16] and in experiment [17] was “inactive” throughout. Besides, the outcome in [4] was inactive.

The values are drawn from PubChem BioAssay (Tox21).
